The values below come from the supplement of paper PMC10681739.

The target in assay [1] is RUNX1 (UniProt Q01196). Nature of the assay: RUNX1 binding intensity (PBM fluorescence), RUNX1 alone (arbitrary fluorescence units); higher = stronger binding. Particulars: RUNX1 concentration 2 nM; ETS1 concentration 0 nM. As to the method: (§1)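 Cooperative gcPBM on 36-bp genomic probes with neighbouring ETS1 and RUNX1 sites. Recombinant human RUNX1 (2 nM) was incubated alone or with ETS1 (25 nM) and detected with anti-RUNX1 antibody plus Alexa488 secondary. Values are medians over 4 replicate spots; the RUNX1+ETS1 data were normalised to the RUNX1-only data. The probes sit in constant array flanks that are not printed.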
Chain of RUNX1 (Q01196 whole entry): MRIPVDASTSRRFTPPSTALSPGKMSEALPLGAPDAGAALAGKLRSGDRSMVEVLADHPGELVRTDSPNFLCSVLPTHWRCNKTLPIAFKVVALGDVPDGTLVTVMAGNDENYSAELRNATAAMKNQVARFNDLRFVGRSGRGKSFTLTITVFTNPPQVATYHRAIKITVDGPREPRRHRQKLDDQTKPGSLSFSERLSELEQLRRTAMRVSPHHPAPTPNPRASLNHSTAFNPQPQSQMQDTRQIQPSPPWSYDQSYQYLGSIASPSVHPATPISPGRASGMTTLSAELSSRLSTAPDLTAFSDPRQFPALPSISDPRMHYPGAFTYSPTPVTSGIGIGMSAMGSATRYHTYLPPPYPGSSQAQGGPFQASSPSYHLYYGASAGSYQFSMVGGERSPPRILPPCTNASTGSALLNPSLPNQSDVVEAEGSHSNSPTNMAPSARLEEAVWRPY

Assay [2] addresses T1, ETS1 (UniProt P14921).
T1 sequence: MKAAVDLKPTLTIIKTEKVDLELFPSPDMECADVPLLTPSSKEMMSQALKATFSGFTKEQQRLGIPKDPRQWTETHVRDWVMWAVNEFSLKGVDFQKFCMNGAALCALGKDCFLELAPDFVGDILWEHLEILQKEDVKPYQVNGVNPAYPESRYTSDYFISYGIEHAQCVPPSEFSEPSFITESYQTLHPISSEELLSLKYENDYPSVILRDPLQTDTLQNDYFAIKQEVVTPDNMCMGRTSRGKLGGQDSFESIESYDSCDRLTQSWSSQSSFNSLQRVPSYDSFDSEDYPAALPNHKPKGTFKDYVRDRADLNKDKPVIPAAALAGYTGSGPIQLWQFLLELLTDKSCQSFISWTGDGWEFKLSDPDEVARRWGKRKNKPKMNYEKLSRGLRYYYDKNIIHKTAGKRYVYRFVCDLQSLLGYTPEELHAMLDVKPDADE
Nature of the assay: ETS1 binding intensity (PBM fluorescence) in presence of RUNX1, normalised to ETS1-only experiment (arbitrary fluorescence units); higher = stronger binding. To be noted: ETS1 concentration 1 nM; RUNX1 concentration 25 nM.

Assay [3] deals with RUNX1 (UniProt Q01196). The experiment in a line: RUNX1 binding intensity (PBM fluorescence) in presence of ETS1, normalised to RUNX1-only experiment (arbitrary fluorescence units); higher = stronger binding. To be noted: RUNX1 concentration 2 nM; ETS1 concentration 25 nM. As to the method:
as §1
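For RUNX1 binding intensity (PBM fluorescence) in presence of ETS1, normalised to RUNX1-only experiment in this document: Full-length recombinant human ETS1 or RUNX1 bound to double-stranded 36-bp genomic probes on microarrays, detected by protein-specific primary antibody and Alexa488 secondary, spot fluorescence as median of four replicate spots.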
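For RUNX1 binding intensity (PBM fluorescence), RUNX1 alone in this document: Full-length recombinant human RUNX1 bound to double-stranded 36-bp genomic probes on a high-density microarray, scored as Alexa488 fluorescence per spot via anti-RUNX1 antibody, median of four replicate spots.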

With TCTAGTTCTGGTTTCCGGACCGCATTCGGAACTAGA, the RUNX1 binding intensity in assay [1] stood at 786; in assay [3] it was 1350. Moreover, the ETS1 binding intensity in assay [2] was found to be 1390.
For the sequence GGGAGGTCACATCCTGCCCGCGGTCTCAGAAAAGCT, the RUNX1 binding intensity in assay [1] is 782; in assay [3], 2080. Besides, the ETS1 binding intensity in assay [2] is 989.
As for CCCTCATCTTCCTGCTTCAGGCAGCTGTGGTTTACC, the RUNX1 binding intensity came out at 1070 in assay [1] and 1660 in assay [3]. Further, in assay [2], the ETS1 binding intensity was determined as 1550.
Take CGAAAGTGACCGGAAGTAACCGCCGGGCCAAGATGG: the RUNX1 binding intensity in assay [1] is 795; in assay [3], 1530. Moreover, the ETS1 binding intensity in assay [2] turned out to be 18200.
As to CTTCGACCCCGGAAGCGCTAACCACCCCGGGGGCCG, the RUNX1 binding intensity was found to be 797 in assay [1] and 1370 in assay [3]. In assay [2], the ETS1 binding intensity was determined as 5880.
Regarding ATACTGAGTCATTTCCTGTGGTGTTATTGTGTTGTA, the figures for the RUNX1 binding intensity in assay [1] and in assay [3] were 993 and 1570, respectively. Moreover, the ETS1 binding intensity in assay [2] was 2500.
Taken in the same sequence, the figures for GACAGCAACTCCACTTCCTGTGGGCGAGGGCCCTGT were 835, 1790 and 2270.
Regarding AGCAGGGCTCGCCGGGAAATGTGGTTTCTCCAGCCG, the RUNX1 binding intensity is 843 in assay [1] and 952 in assay [3].
For the sequence TCTGCCGCCAGCCCATCCGCGACCGCATCCAGATCT, the RUNX1 binding intensity in assay [1] amounted to 1250; in assay [3] it was 1210. Moreover, the ETS1 binding intensity in assay [2] turned out to be 653.
As to CCTGCCTGACCGGAAGTGCCCGCAACCCCACCGACC, the RUNX1 binding intensity came to 1180 in assay [1] and 2870 in assay [3]. The ETS1 binding intensity in assay [2] turned out to be 32600.
The like results for CAGAACGGTCCCCGGAACACTGCGGTTCCCGCCTGG were, in that order, 1040, 889 and 895.
As for GCTCAAGTACCGGAAAGGCCCGCAGAAAGAAGGGCA, the RUNX1 binding intensity in assay [1] worked out at 748; in assay [3] it was 1060. Also, the ETS1 binding intensity in assay [2] amounted to 1270.
Taken in the same sequence, the figures for GTGTTTCCTCTTTGTTTTGGGGCTGTGGTTGCCACA were 1330, 3180 and 600.
The like results for GACTATGTGCTTCCGGTCTCCAATACCGCAGGAGGG were, in that order, 981, 2690 and 13600.
Take GGCAGGAAAGAGCTGATGCATTTCAACCGCAGCCTG: the results for the RUNX1 binding intensity in assay [1] and in assay [3] were 1110 and 1040, respectively. Besides, in assay [2], the ETS1 binding intensity turned out to be 2430.
The like results for GAGTGACTGCTAACGGATGTGTGGTTTCTTTAGTTT were, in that order, 926, 1470 and 6590.
